Results filed as inconclusive are left out. Active and inactive are the calls of the source. Rule for the calls, unless noted: active = hit-call score of the fitted dose curve at least 0.9, where 1 is the maximum; inactive = score below 0.9.
Assays:
[1] = CCTE_Mundy_HCI_Cortical_NOG_NeuriteLength: CCTE's Neurite Outgrowth Assay in rat cortical cells for Neurite Length, Mundy Lab (AID 2284213)
Procedure, shortened: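 First, rat primary cortical cells were plated and, 2 h later, given test chemical as a 1/10 dilution. Finally, βIII-tubulin immunostaining enabled automated imaging of neurite length.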

[2] = CCTE_Mundy_HCI_Cortical_Synap_Neur_Matur_NeuriteLength: CCTE's Synaptogenesis and Neurite Maturation Assay in rat cortical cells for Neurite Length, Mundy Lab (AID 2284214)
Procedure, shortened: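 Cultures of rat primary cortical cells received chemical at DIV 7 and were fixed at DIV 12, after glial arrest with AraC at DIV 5. Neurite length was measured by automated imaging of MAP2 immunofluorescence.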

[3] = CCTE_Mundy_HCI_Cortical_Synap_Neur_Matur_SynapseCount: CCTE's Synaptogenesis and Neurite Maturation Assay in rat cortical cells for Synapse Count, Mundy Lab (AID 2284218)
Procedure, shortened: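 Cells were plated, allowed 2 hr to attach, treated with AraC at DIV 5, then exposed to chemicals from DIV 7 until DIV 12. After fixation and MAP2/synaptophysin immunolabelling, synapses per neuron were quantified by automated imaging against DMSO.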

[4] = CCTE_Mundy_HCI_Cortical_Synap_Neur_Matur_NeuriteCount: CCTE's Synaptogenesis and Neurite Maturation Assay in rat cortical cells for Neurite Count, Mundy Lab (AID 2284222);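 note: exposure from day 7 to day 12 in vitro with readout at day 12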
Procedure, shortened: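 Primary rat cortical cells were plated, treated with AraC at DIV 5, then exposed to chemicals from DIV 7 through DIV 12. After fixation and immunostaining for MAP2 and synaptophysin, imaging quantified neurites, with DMSO as the negative control.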

[5] = CCTE_Mundy_HCI_Cortical_Synap_Neur_Matur_CellBodySpotCount: CCTE's Synaptogenesis and Neurite Maturation Assay in rat cortical cells for Cell Body Spot Count, Mundy Lab (AID 2284223)
Procedure, shortened: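 Read-out: cell body-associated synaptophysin puncta per neuron, imaged after MAP2, synaptophysin and Hoechst staining. Rat cortical cells, AraC DIV 5, chemical dosing DIV 7, fixation DIV 12. Activity fitted in positive direction relative to DMSO baseline.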

[6] = CCTE_Mundy_HCI_hNP1_Pro_ResponderAvgInten: CCTE's Proliferation Assay in human neuroprogenitor cells, Mundy Lab (AID 2284224; active = hit-call score of the fitted dose curve at least 0.9, where 1 is the maximum;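 note: human neural progenitor cells hNP1 derived from WA09 embryonic stem cells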)
Procedure, shortened: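 Human neuroprogenitors (hNP1, WA09 lineage) receive test chemical after 40 to 44 hours of attachment. A four-hour BrdU pulse begins twenty hours later, followed by fixation and high content imaging; signal is referenced to DMSO controls.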

[7] = UKN2_HCS_IMR90_cell_viability: Viability Assessment in the University of Konstanz (UKN) Leist Lab Neural Crest Cell Migration Assay in human induced IMR90 Pluripotent Stem Cells (UKN2) (AID 2284233);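 note: viability of neural crest cells differentiated from IMR90 iPSC measured by calcein-AM fluorescence imaging; cells exposed to compound for 24 h after a 24 h migration phase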
Procedure, shortened: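 cMINC format, iPSC-derived neural crest (IMR90); 24 h migration (EGF/FGF, N2-S), then 24 h toxicant. Calcein-AM/H-33342 stain 30 min; fluorescence intensity by HCS; DMSO-normalised, bidirectional fitting.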

[8] = CCTE_Mundy_HCI_Cortical_NOG_NeuronCount: CCTE's Neurite Outgrowth Assay in rat cortical cells for Neuron Count, Mundy Lab (AID 2284236; active = hit-call score of the fitted dose curve at least 0.9, where 1 is the maximum;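 note: neurons counted by imaging betaIII-tubulin and Hoechst stained cortical cells; cells exposed to compound for about 48 hours before fixation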)
Procedure, shortened: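 Read-out: neuron number by high-content imaging of betaIII-tubulin (Alexa Fluor-488) and Hoechst-labelled rat primary cortical cells.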

[9] = CCTE_Mundy_HCI_Cortical_NOG_BPCount: CCTE's Neurite Outgrowth Assay in rat cortical cells for Branch Point Count, Mundy Lab (AID 2284237)
Procedure, shortened: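 Measured 50.33 h after dosing, this morphology endpoint uses rat primary cortical cultures labelled for betaIII-tubulin. Branch points are quantified by high-content imaging, with DMSO as negative control and baseline.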

[10] = CCTE_Mundy_HCI_hNP1_Casp3_7: CCTE's Caspase-Glo 3/7 Assay in human neuroprogenitor cells for Apoptosis, Mundy Lab (AID 2284240)
Procedure, shortened: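 Neuroepithelial-lineage stem cells from WA09 embryonic cells were treated with chemicals after 40–44 h of culture. Twenty-four hours later, caspase-3/7 activation was detected luminescently after a 30 min room-temperature reagent step, with DMSO as baseline.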

[11] = CCTE_Mundy_HCI_hNP1_CellTiter: CCTE's Cell Titer-Glo 2 Assay in human neuroprogenitor cells for Viability, Mundy Lab (AID 2284241; active = hit-call score of the fitted dose curve at least 0.9, where 1 is the maximum)
Procedure, shortened: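 Measures ATP content in human neural progenitors derived from WA09 embryonic cells. Read-out at 26.5 hours after dosing, with DMSO serving as the negative control and baseline.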

[12] = IUF_NPC2a_radial_glia_migration_120hr: Leibniz Research Institute for Environmental Medicine (IUF) 120-hour Neural Progenitor Cell Migration Assay for Radial Glia Migration (NPC2a) (AID 2284298)
Procedure, shortened: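 Hoechst-stained nuclei imaged at 120 h; algorithm maps sphere core by densest nuclei, sets migration edge at density threshold, gives radial glia migration distance (um) per well vs DMSO. hNPC spheres (0.3 mm), PDL/laminin, DMEM/F12 3:1 + 1% N2.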

[13] = IUF_NPC2a_radial_glia_migration_72hr: Leibniz Research Institute for Environmental Medicine (IUF) 72-hour Neural Progenitor Cell Migration Assay for Radial Glia Migration (NPC2a) (AID 2284299)
Procedure, shortened: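 Single 0.3 mm neurospheres were plated per well in N2 differentiation medium and exposed from the start of differentiation. After 72 hours, brightfield images were taken and radial glia migration from the sphere core edge was measured manually in four directions, averaged per well.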

[14] = IUF_NPC2b_neuronal_migration_120hr: Leibniz Research Institute for Environmental Medicine (IUF) 120-hour Neural Progenitor Cell Migration Assay for Neuron Migration (NPC2b) (AID 2284300)
Procedure, shortened: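 hNPC spheres, PDL/laminin, DMEM:F12 3:1 + 1% N2, 37C/5% CO2; 7 concentrations + solvent control (DMSO ≤0.1%), 5 d exposure, half-feed day 3. Fix 120 h, TUBB3 ICC, HCI: mean neuron migration distance ÷ glia distance.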

[15] = IUF_NPC3_neuronal_differentiation_120hr: Leibniz Research Institute for Environmental Medicine (IUF) 120-hour Neuronal Differentiation Assay (NPC3) (AID 2284301)
Procedure, shortened: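 Neuronal differentiation of primary human neural progenitors measured by high-content imaging: percent TUBB3+ of Hoechst+ nuclei within migrated area at 120 h, seven-point serial dilution plus solvent control, gain or loss relative to DMSO.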

[16] = IUF_NPC4_neurite_length_120hr: Leibniz Research Institute for Environmental Medicine (IUF) 120-hour Neuronal Morphology Assay for Neurite Length (NPC4) (AID 2284302)
Procedure, shortened: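 Neurons from differentiating human fetal neural progenitor spheres are scored for average neurite length after five days of compound exposure. Fitting uses DMSO as negative control.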

[17] = IUF_NPC4_neurite_area_120hr: Leibniz Research Institute for Environmental Medicine (IUF) 120-hour Neuronal Morphology Assay for Neurite Area (NPC4) (AID 2284305; active = hit-call score of the fitted dose curve at least 0.9, where 1 is the maximum)
Procedure, shortened: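 Endpoint at 120 h: automated imaging of TUBB3/Hoechst-stained differentiating human neural progenitor spheres, neurite area per neuron from skeletonization. DMSO solvent control, not above 0.1%, set the baseline; medium was half-replaced on day 3.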

[18] = IUF_NPC2-5_cytotoxicity_72hr: Cytotoxicity Assessment at 72 hours in the Leibniz Research Institute for Environmental Medicine (IUF) Neural Progenitor Cell Migration and Differentiation Assay for Cytotoxicity (NPC2-5) (AID 2284306; active = hit-call score of the fitted dose curve at least 0.9, where 1 is the maximum;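 note: LDH release into supernatant measured by resorufin fluorescence marking membrane damage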)
Procedure, shortened: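 Primary human neural progenitor spheres migrate and differentiate on laminin. Compound is present from the start of differentiation, with DMSO kept at or below 0.1%. At 72 h, supernatant LDH is quantified fluorometrically, with values fitted in the positive direction.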

[19] = IUF_NPC2-5_cytotoxicity_120hr: Cytotoxicity Assessment at 120 hours in the Leibniz Research Institute for Environmental Medicine (IUF) Neural Progenitor Cell Migration and Differentiation Assay (NPC2-5) (AID 2284307; active = hit-call score of the fitted dose curve at least 0.9, where 1 is the maximum)
Procedure, shortened: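 hNPC spheres on PDL/laminin, N2 medium, 37C; 7 concs + solvent control, DMSO ≤0.1%; 5-day exposure, half medium changed day 3. LDH in supernatant at 120 h, resazurin→resorufin fluorescence, gain-of-signal.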

[20] = IUF_NPC2-5_cell_number_120hr: Cell Number Assessment at 120 hours in the Leibniz Research Institute for Environmental Medicine (IUF) Neural Progenitor Cell Migration and Differentiation Assay (NPC2-5) (AID 2284308);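 note: count of Hoechst-stained nuclei in migration zone around plated human neural progenitor spheres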
Procedure, shortened: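 Hoechst-stained nuclei within the migration area were counted by automated high content imaging after 120 h. Single hNPC spheres differentiated on poly-D-lysine/laminin in DMEM/F12 (3:1) with 1% N2, compound present throughout, DMSO ≤0.1%.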

[21] = IUF_NPC2-5_viability_120hr: Viability Assessment at 120 hours in the Leibniz Research Institute for Environmental Medicine (IUF) Neural Progenitor Cell Migration and Differentiation Assay (NPC2-5) (AID 2284312)
Procedure, shortened: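 Human fetal (GW 16-19) neural progenitor spheres of 0.3 mm were plated on poly-D-lysine/laminin in N2 differentiation medium and exposed from day 0 for 120 h, with half-medium refresh at day 3. Viability was read as alamar blue resazurin-to-resorufin fluorescence against DMSO.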

[22] = CCTE_Mundy_HCI_iCellGluta_NOG_NeuriteLength: CCTE's Neurite Outgrowth Assay in iCellGluta cells for Neurite Length, Mundy Lab (AID 2284318; active = hit-call score of the fitted dose curve at least 0.9, where 1 is the maximum)
Procedure, shortened: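 Automated high-content imaging of betaIII-tubulin (Alexa Fluor-488) and Hoechst-stained cells gave neurite length, normalized to the DMSO baseline.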

[23] = IUF_NPC1_cytotoxicity_72hr: Cytotoxicity Assessment at 72 hours in the Leibniz Research Institute for Environmental Medicine (IUF) Neural Progenitor Cell Proliferation Assay (NPC1) (AID 2284332; active = hit-call score of the fitted dose curve at least 0.9, where 1 is the maximum;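 note: rising LDH signal means more cytotoxicity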)
Procedure, shortened: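 Membrane-integrity loss is scored from LDH released into the medium, detected as resorufin fluorescence, with activity fitted upward relative to baseline. Test material stays on human fetal-derived progenitor spheres for 72 h.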

Measured: outcome

CC(C)c1nn(C(=O)NC(C)(C)C)c(=O)n1N
inactive: all assays above

— PubChem BioAssay (EPA / NIEHS)
